Reference: PubChem BioAssay AID431 (Sanford-Burnham Center for Chemical Genomics, 2006)
The campaign covered roughly 63,000 compounds. About 1,100 (1.7%) were called active. Shown is part of a subset that was picked to be rich in actives. Entries with a potency or affinity are not part of this list. Unmarked numbers belong to inactive results.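 Rule for the calls: active = compounds whose percent cytotoxicity in the single-dose primary screen, scaled between solvent and toxic-drug controls, exceeds 50; inactive = the rest.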

Experiment: viability loss of HPDE-C7K cells – cell-based, fluorescence, HTS, primary screen (AID 431);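 note: 0% = DMSO solvent wells and 100% = doxorubicin-treated wells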
Details: HPDE-C7K KRASV12 cells, Alamar Blue viability, 48 h; at 10 µM; stronger effect = higher value

| SMILES | cytotoxicity |
| --- | --- |
| CCOC(=O)c1c(N)sc(C(=O)Nc2ccc3c(c2)OCO3)c1C | 19.8% |
| CCCN(CCC)S(=O)(=O)c1ccc(C(=O)Nc2nnc(CSC)o2)cc1 | 2.7% |
| N#Cc1c(NCCCO)nc(-c2ccccc2)c2c1CCCC2 | 20.2% |
| CCOC(=O)CC(=O)CSC1=C(C#N)C(c2ccccc2OC)CC(=O)N1 (stereo not given) | 70.2% (active) |
| CCOC(=O)c1[nH]c(C)c(C(=O)Nc2ccc(F)cc2)c1C | -5.4% |
| CCN(CC)c1ccc2cc(-c3nnc(-c4ccncc4)o3)c(=O)oc2c1 | 71.1% (active) |
| CSc1nnc(Cn2c(=O)sc3ccccc32)n1-c1ccccc1 | 13% |
| Cc1ccc2c(c1)N(C(C)C(=O)NCCc1ccccc1)C(=O)CO2 (stereo not given) | -4.9% |
| Cc1nnn(C23CC4CC(CC(C4)C2)C3)n1 | 4.5% |
| C=CCn1c(=N)c(C(=O)OC)cc2c(=O)n3cccc(C)c3nc21 | -26.9% |
| CCn1cc(C(=O)NCC2CCCO2)c(=O)c2cc(S(=O)(=O)N(C)C3CCCCC3)ccc21 (stereo not given) | 13.1% |
| Cc1ccc(C(=O)NCCCC(=O)O)o1 | -5% |
| C=C(C)COc1ccc(-c2[nH]ncc2-c2ccc(OC)c(OC)c2)c(O)c1 | 4.1% |
| CC1CCCCN1CC(=O)Nc1sc2c(c1C#N)CCC2 (stereo not given) | -11.1% |
| Cc1ccc(Nc2nc(N)nc(CN3CCN(c4ccccc4)CC3)n2)cc1Cl | 54.7% (active) |
| COC(=O)CCC(=O)Nc1sc2c(c1C#N)CCCC2 | -6.7% |
| Clc1ccc2oc(-c3ccccc3)nc2c1 | 3.5% |
| CCOC(=O)c1cnc(SC2CC(=O)N(c3ccc(OC)c(OC)c3)C2=O)nc1N (stereo not given) | -9.5% |
| O=C(Cc1coc2ccc3ccccc3c12)N1CCN(c2ncccn2)CC1 | 0.6% |
| Cc1cc(C2=CC(C)(c3cc(C)oc3C)Nc3nc(C(F)(F)F)nn32)c(C)o1 (stereo not given) | 56.2% (active) |
| COc1cccc(NC(=O)NC2CCN(Cc3nnnn3Cc3ccc(F)cc3)CC2)c1 | -3.4% |
| Cc1oc2cc(O)ccc2c(=O)c1Oc1ccccc1 | -6.1% |
| COC(=O)c1c(-c2cccs2)csc1NC(=O)CN1CCOCC1 | 4.8% |
| O=C(Oc1ccc2ccccc2c1)c1ccco1 | 2.3% |

| SMILES | cytotoxicity |
| --- | --- |
| CCCCN1Cc2cc(C(=O)c3cc(F)ccc3O)cnc2NC1=O | 6.7% |
| Cc1ccc2ncccc2c1NS(=O)(=O)c1ccccc1 | -4.5% |
| Cc1ccc(S(=O)(=O)N(CC(=O)NCc2ccncc2)C2CCCCC2)cc1 | 1.7% |
| CS(=O)(=O)NCCCc1ccccc1 | -3.7% |
| CCOC(=O)CSC1=C(C#N)C(c2ccc(Cl)cc2)CC(=O)N1 (stereo not given) | -10.7% |
| N#CCCN1CCN(S(=O)(=O)c2ccc(S(=O)(=O)N3CCCCCC3)cc2)CC1 | 0.7% |
| CCc1nnc(NC(=O)CSc2nnc(-c3ccccc3O)n2-c2ccc(C)cc2)s1 | -7.5% |
| COc1ccc(Nc2nc(-c3sc(N)nc3C)cs2)cc1 | 58% (active) |
| CCN1CCN(c2ncc3c(n2)CC(c2cc(OC)c(OC)c(OC)c2)CC3=O)CC1 (stereo not given) | 62.1% (active) |
| Cc1nnc2ccc(N3CCN(c4cccc(C(F)(F)F)c4)CC3)nn12 | 3.9% |
| O=C(Cc1cc(=O)[nH]c(=O)[nH]1)N1CCN(C(=O)c2ccco2)CC1 | 7.1% |
| N#CC1=C(SCC(=O)NC2CC2)NC(=O)C(C#N)C12CCCCC2 (stereo not given) | -27.1% |
| CCC(=O)Nc1ccc(OC)cc1OC | -5.2% |
| CC(=O)Nc1ccc(S(=O)(=O)c2ccc(N)cc2)cc1N | -5.2% |
| O=c1[nH]c(NCCCO)nc2c1C1(CCCC1)Cc1ccccc1-2 | 26.4% |
| Cc1nnc2sc(-c3csc4c3CCCC4)nn12 | 3.5% |
| CCOC(=O)c1c(C)oc2c1c1c(c3ccccc32)OCN(Cc2cccnc2)C1 | 29.9% |
| COc1ccc(NC(=O)CSc2nnc(-c3ccccc3)n2Cc2ccco2)c(OC)c1 | -5.5% |
| CCNc1nc(CC)nc2c1oc1ccccc12 | -17.1% |
| COc1cc(OC)cc(C(=O)Nc2ncc3c(n2)CC(C)CC3=O)c1 (stereo not given) | 18.9% |
| COc1ccc(-c2n[nH]c(C)c2-c2ccc(Cl)cc2)c(O)c1OC | -14.6% |
| COc1ccc2c(c1)CCc1c(C(=O)NCc3ccc(F)cc3)noc1-2 | 1.6% |
| CCOC(=O)C1CCCN(S(=O)(=O)Cc2ccccc2)C1 (stereo not given) | -14.4% |
| N#Cc1nc(Cc2cccc3ccccc23)oc1NCc1ccco1 | 63.1% (active) |

| SMILES | cytotoxicity |
| --- | --- |
| COc1ccc(C(=O)c2sc(NC(C)C)nc2N)cc1OC | -12.6% |
| O=C(NC1CCN(C(=O)N2c3ccccc3Sc3ccccc32)CC1)c1ccco1 | -3.7% |
| Cc1ccc(NC(=O)CSCc2c(C)noc2C)cc1C | -2.9% |
| COc1cc(-c2c(C#N)c(N)nc3c2c(C)nn3-c2ccc(C)c(C)c2)cc(OC)c1OC | 57.8% (active) |
| Cc1ccc2nc(NCc3ccco3)c(C=NCc3ccco3)c(=O)n2c1 | -7.1% |
| COc1cccc(Oc2cn[nH]c2-c2ccc(OC)cc2O)c1 | 80.7% (active) |
| Cc1ccc(-c2c(C)c(-c3ccc(F)cc3)nc(N)c2C#N)o1 | 19.3% |
| CC(=O)c1cccc(NC(=O)NC(C)c2ccncc2)c1 (stereo not given) | -4.4% |
| O=C1CCN(Cc2nnnn2CC2CCCO2)c2ccccc2N1 (stereo not given) | -13.4% |
| Nc1nc(-c2ccccc2)cc(C(F)(F)F)n1 | -1.4% |
| O=S(=O)(c1ccc(S(=O)(=O)N2CCCC2)cc1)N1CCCCCC1 | -15% |
| CCCCOc1ccccc1NC(=O)Cn1c(-c2nonc2N)nc2ccccc21 | 42.3% |
| CCc1sc(C(=O)NC)cc1Br | -2.9% |
| O=C(CN1CCN(S(=O)(=O)c2ccc(F)cc2)CC1)Nc1ccc2c(c1)OCO2 | 0.6% |
| COc1ccc(Cl)cc1CN1CCN(c2nc(C)cc(C)c2C#N)CC1 | 22.3% |
| COc1ccc(NC(=O)c2ccc(Cl)c(S(=O)(=O)N3CCc4ccccc4C3)c2)cn1 | 80% (active) |
| N#CCSc1nnc2c(Cl)cc(Cl)cn12 | 7.2% |
| O=C(CN(Cc1ccccc1F)S(=O)(=O)c1ccc(Cl)cc1)NCCCO | -0.2% |
| COc1cccc(NC(=O)CSC2=C(C#N)C(c3ccco3)C3=C(CCCC3=O)N2)c1 (stereo not given) | 15.3% |
| Cc1ccccc1S(=O)(=O)Cc1ccc(C(=O)N2CCN(c3ncccn3)CC2)o1 | -21.5% |
| CC(C)N(C(=O)COc1ccc(Br)cc1Cl)C(C)C | -4.2% |
| O=C(Nc1cccc(-c2nc3ccccc3[nH]2)c1)c1ccco1 | 9.8% |
| N#Cc1nc(-c2cccs2)oc1NCCc1ccccc1 | 50.3% (active) |
| CS(=O)(=O)N(CC(=O)NCc1ccc2c(c1)OCO2)Cc1ccc(Cl)cc1 | -14.6% |

| SMILES | cytotoxicity |
| --- | --- |
| c1ccc(Nc2nc(N3CCCCC3)nc(N3CCNCC3)n2)cc1 | 75.8% (active) |
| CCOc1cc(S(=O)(=O)NCCN2CCOCC2)c(C)cc1C | -17.8% |
| O=C1NC2(CCCCC2)N=C1c1ccccc1 | 0.3% |
| CCc1nnc(NC(=O)CSc2nnc(-c3ccoc3C)n2-c2ccc(C)cc2)s1 | -6.5% |
| COC(=O)c1ccc(Oc2nc(C)cc(Oc3ccccc3)n2)cc1 | -1.7% |
| CCOC(=O)c1ccc(N2CC(O)=C(c3nc4ccccc4c(=O)[nH]3)C2=N)cc1 | 51.4% (active) |
| COC(=O)C(C(=O)Nc1cc(C)on1)C1CCCCCC1 (stereo not given) | -4.9% |
| COc1ccc(NS(=O)(=O)c2ccc(NS(C)(=O)=O)cc2)cc1 | -20.7% |
| O=C(Cc1ccc(Cl)cc1)Nc1ccc(-c2nnc(-c3ccco3)o2)cc1 | 4.4% |
| CCC(c1nnnn1Cc1ccco1)N(CCc1ccccc1)Cc1cc2ccc(OC)cc2[nH]c1=O (stereo not given) | 50.4% (active) |
| CCN(CC)CCCN1C(=O)C(=O)/C(=C(/O)c2ccc3c(c2)OCCO3)C1c1ccco1 (stereo not given) | 5.8% |
| O=C(CN1CCOCC1)NCc1ccccc1 | -11.4% |
| CC1CCc2nc(NC(=O)Cc3cccs3)sc2C1 (stereo not given) | -16% |
| COc1cc(C2CC(=O)c3cnc(N4CCN(Cc5ccccc5)CC4)nc3C2)cc(OC)c1OC (stereo not given) | 50.1% (active) |
| CC1(C)CC(=O)c2cnc(NC(=O)CCc3ccccc3)nc2C1 | -12.6% |
| Cc1cccc(Nc2nc(NCc3ccco3)nc(N3CCOCC3)n2)c1 | 63.9% (active) |
| Cc1csc(NC(=O)C2CCN(C(=O)CSc3nnc(C)n3Cc3ccccc3)CC2)n1 | -14% |
| COCCn1nnnc1C(c1ccc(OC)cc1OC)N1CCN(c2ccccc2)CC1 (stereo not given) | 11.2% |
| O=C(Cn1cccc1)Nc1ccc(F)cc1F | 1% |
| O=C(O)c1ccc(CSc2n[nH]c(-c3ccco3)n2)cc1 | -2.9% |
| CCc1cccc(CC)c1N(COC)C(=O)Cn1c(CO)nc2ccccc21 | -6.1% |
| C=CCn1c(SCC2=C(C(=O)OCC)C(C)NC(=O)N2)nnc1C1CCCCC1 (stereo not given) | -17.2% |
| O=C(CSc1nc2ccccc2[nH]1)N1CCCCC1 | 0.6% |
